In the OligoGym collection:

target: FXN; test: pooled miR-30 sensor sort-seq; sequence = guide strand; details: shRNA
Note: reference of the scale not given here.

Question: For TTGTTTGGCGTCTGCTTGTTGA, which sensor-assay potency score (higher = more potent) is on record?
Answer: -0.937

Question: How did the sensor-assay potency score (higher = more potent) turn out when ATTCATCAAATAGACACTCTGC was run?
Answer: 0.393

Question: How did the sensor-assay potency score (higher = more potent) turn out when TTGGTTTTTAAGGCTTTAGTGA was run?
Answer: -0.944

Question: TGGTCTCATCTAGAGAGCCTGG was tested. Which sensor-assay potency score (higher = more potent) did it give?
Answer: -1.32

Question: With TCTGCTAAAGAGTCCAGCGTTT as the sequence, how does the sensor-assay potency score (higher = more potent) read?
Answer: -0.618

Question: With TAAGGCTTTAGTGAGCTCTGCG as the sequence, how does the sensor-assay potency score (higher = more potent) read?
Answer: 0.283

Question: Which sensor-assay potency score (higher = more potent) does the source give for AAAGGAGACATCATAGTCCTCA here?
Answer: 0.0111

Question: TGTTGATCACATAGGTTCCTAG was tested. Which sensor-assay potency score (higher = more potent) did it give?
Answer: -0.584

Question: How did the sensor-assay potency score (higher = more potent) turn out when TAACGCTTAGGTCCACTGGATG was run?
Answer: -1.46

Question: Which sensor-assay potency score (higher = more potent) does the source give for TAGGTGGTCTCATCTAGAGAGC here?
Answer: -1.48

Question: TTGCTTGTTTGGCGTCTGCTTG was tested. Which sensor-assay potency score (higher = more potent) did it give?
Answer: -0.812

Question: How did the sensor-assay potency score (higher = more potent) turn out when ATCAAATAGACACTCTGCTTTT was run?
Answer: -1.04

Question: With TAGTCTTTCATAGGTGGTCTCA as the sequence, how does the sensor-assay potency score (higher = more potent) read?
Answer: -0.873

Question: How did the sensor-assay potency score (higher = more potent) turn out when TTTTTGACATTCCAAATCTGGT was run?
Answer: -1.15

Question: How did the sensor-assay potency score (higher = more potent) turn out when TTTTGACATTCCAAATCTGGTT was run?
Answer: -0.929
